# In all, about 310,000 compounds went through this assay and about 14,000 (4.5%) showed an effect of 50% or more. The effect is printed as a negative number. The sample as a whole holds a higher share of strong results than the screen did.
# Biological target: human ether-à-go-go-related gene (hERG) potassium channel (human, UniProt Q12809)
# Assay: primary screen, population patch clamp on CHO cells stably expressing hERG; higher = less effect of the substance
# 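Further: peak tail current of the secondary pulse compared with the same well before compound.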
# human ether-à-go-go-related gene (hERG) potassium channel, sequence (Q12809 whole entry, looked up): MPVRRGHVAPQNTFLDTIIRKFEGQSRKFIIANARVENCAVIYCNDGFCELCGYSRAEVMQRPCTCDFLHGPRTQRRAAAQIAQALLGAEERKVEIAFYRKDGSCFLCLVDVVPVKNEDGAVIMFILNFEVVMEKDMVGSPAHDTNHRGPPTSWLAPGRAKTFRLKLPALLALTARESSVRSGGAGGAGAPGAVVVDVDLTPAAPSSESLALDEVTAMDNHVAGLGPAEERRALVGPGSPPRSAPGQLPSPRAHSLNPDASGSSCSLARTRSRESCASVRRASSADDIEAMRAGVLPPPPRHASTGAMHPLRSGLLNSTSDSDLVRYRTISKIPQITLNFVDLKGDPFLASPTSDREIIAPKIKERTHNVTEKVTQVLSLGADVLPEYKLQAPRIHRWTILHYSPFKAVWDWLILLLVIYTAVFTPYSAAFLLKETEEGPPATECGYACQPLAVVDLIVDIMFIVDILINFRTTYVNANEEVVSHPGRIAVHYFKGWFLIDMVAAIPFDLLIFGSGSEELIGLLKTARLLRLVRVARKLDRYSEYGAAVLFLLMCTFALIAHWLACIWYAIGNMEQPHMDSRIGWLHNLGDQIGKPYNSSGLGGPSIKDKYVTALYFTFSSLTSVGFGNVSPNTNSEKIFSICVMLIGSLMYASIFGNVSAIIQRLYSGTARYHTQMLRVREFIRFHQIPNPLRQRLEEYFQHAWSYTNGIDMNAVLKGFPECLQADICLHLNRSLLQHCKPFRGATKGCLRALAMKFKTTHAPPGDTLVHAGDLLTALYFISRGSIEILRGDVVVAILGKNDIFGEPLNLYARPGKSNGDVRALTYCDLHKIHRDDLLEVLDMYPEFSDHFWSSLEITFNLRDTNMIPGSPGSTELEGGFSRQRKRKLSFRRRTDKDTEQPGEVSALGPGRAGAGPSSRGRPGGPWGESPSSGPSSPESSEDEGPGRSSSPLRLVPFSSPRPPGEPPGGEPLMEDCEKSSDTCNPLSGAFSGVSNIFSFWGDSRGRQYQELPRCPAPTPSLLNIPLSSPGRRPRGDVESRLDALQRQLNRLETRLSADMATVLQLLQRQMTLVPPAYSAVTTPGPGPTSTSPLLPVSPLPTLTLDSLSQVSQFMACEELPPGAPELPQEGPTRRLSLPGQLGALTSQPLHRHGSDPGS
row,Compound,"hERG current change (%, negative = inhibition) at 10uM [%]"
1,CCCC(=O)NC(=S)Nc1cccc(NC(=O)c2ccccc2Cl)c1,-3.15
2,CCN1CCN(c2ccc(S(=O)(=O)N3CCOCC3)cc2NC(=O)/C=C/c2ccc(OC)c(OC)c2)CC1,10.4
3,O=S(=O)(c1ccc(N2CCOCC2)cc1)N1CCOCC1,-5.96
4,CCOC(=O)CC(=O)CSc1nc2c(sc(=S)n2-c2ccc(C)c(C)c2)c(=O)[nH]1,-10.7
5,CC(C)C(NC(=O)COc1ccc2ccccc2c1)C(=O)N/N=C/C=C/c1ccccc1 (centres unmarked),14.8
6,CN(C)S(=O)(=O)c1cccc(COc2ccccc2C(=O)Nc2ccccc2)c1,-14.4
7,Cc1ccc(-c2noc(-c3ccccc3C(=O)N3CCOCC3)n2)cc1,-12.2
8,COCCn1c(=N)c(S(=O)(=O)c2ccc(F)cc2)cc2c(=O)n3cccc(C)c3nc21,-22.5
9,CCc1cc2ccccc2nc1Cl,6.29
10,CC(CS(=O)(=O)c1ccc2c(c1)NC(=O)CS2)C(=O)NCc1ccccc1Cl (centres unmarked),-0.823
11,Cc1oc(-c2cccc(Cl)c2)nc1CS(=O)(=O)CC(=O)NC1CCCC1,6.45
12,CC(C)CNc1nc(Oc2ccc(=O)[nH]n2)nc(N(C)C)n1,8.46
13,Nc1cc2c(cc1[N+](=O)[O-])OCCO2,5.64
14,CC(Cc1n[nH]c(=S)o1)c1ccccc1 (centres unmarked),20.7
15,COc1cccc(CCNC(=O)c2ccc(OC)c(OC3CCN(C(C)C)CC3)c2)c1,-57.4
16,CCOC(=O)c1cc(-c2cccs2)nc2c1c(C)nn2-c1ccccn1,17.2
17,COCc1c(C(=O)N2CCN(c3ncccn3)CC2)oc2ccccc12,-7.68
18,Cn1cnnc1-c1cccc(NS(=O)(=O)c2ccc(N3CCCC3=O)cc2)c1,9.92
19,COc1ccc(N(CC(=O)NCCSCc2ccco2)S(=O)(=O)c2ccc(C)cc2)cc1,-17.9
20,COc1ccc(NC(=O)C(=O)NCCN2CCN(C(=O)c3ccco3)CC2)cc1,-11.1
21,CCN1CCN(CCOc2cccc(Oc3ccccc3)c2)CC1.O=C(O)C(=O)O,-61.1
22,OCCC1CN(Cc2cccn2-c2ccccn2)CCN1C1CCCC1 (centres unmarked),-18.9
23,S=C(NCCN1CCOCC1)N1CCN(c2cccc(Cl)c2)CC1,-16

row,Compound,"hERG current change (%, negative = inhibition) at 10uM [%]"
1,Cc1ccc(CN2CCN(CC(=O)N/N=C/c3ccc(C)o3)CC2)cc1,-64.2
2,Nc1ccc2c(c1)nnn2-c1ccccc1,-7.35
3,CC(=O)c1cc(CN2CCN(C3CCN(C(C)C)CC3)C(CCO)C2)cs1 (centres unmarked),-3.56
4,COCCN(C(=S)Nc1cc(C)ccc1C)C(C)c1cccnc1 (centres unmarked),-25.4
5,CCN1CCc2c(C#N)c(N3CCOCC3)nc(N3CCOCC3)c2C1,5.21
6,COC(=O)c1ccc(C(=O)OC)c(NS(C)(=O)=O)c1,-1.73
7,CCOC(=O)c1c(C)[nH]c(C)c1S(=O)(=O)NCC1CCN(Cc2cccc(F)c2)CC1,-1.69
8,COCCN(C(=S)Nc1cc(C)cc(C)c1)C(C)c1cccnc1 (centres unmarked),-58.4
9,O=C(CSc1nc2ccccc2c(=O)n1Cc1ccco1)NCc1ccco1,-65.4
10,CC(O)c1nc2ccccc2n1CC(=O)Nc1ccc2c(c1)OCCO2 (centres unmarked),-4.28
11,Cc1ccc(NC(=O)CN(C)C(=O)CCC(=O)c2cccs2)cc1,-16.2
12,Cc1cc([N+](=O)[O-])ccc1NC(=O)C(C)N1CCN(c2ccccn2)CC1 (centres unmarked),-71.4
13,O=[N+]([O-])c1cc(F)c(N2CCCCC2)cc1Br,-3.83
14,CCn1cc(/C=C/C(=O)Nc2ccn(Cc3c(F)c(F)cc(F)c3F)n2)cn1,-14.9
15,O=c1n(Cc2ccccc2F)c2ccccc2n1Cc1ccccc1F,19.4
16,Cc1ccc(NC(=O)CSc2nnc(-c3cccs3)n2Cc2ccco2)cc1,-61.6
17,CC(C)(C)SCCNC(=O)CN1C(=O)c2ccccc2S1(=O)=O,-5.6
18,CS(=O)(=O)N(CC(=O)N1CCOCC1)Cc1ccc(Cl)cc1,4.67
19,O=C(NCc1ccco1)c1cccc(S(=O)(=O)N2CCOCC2)c1,-4.97
20,COc1ccc(C(=O)CN2CCN(S(=O)(=O)c3cccc([N+](=O)[O-])c3)CC2)cc1OC,-5.28
21,COc1ccc(CNC(=O)c2cc(=O)c3cc(C)cc(C)c3o2)cc1,2.04
22,Cc1noc(C)c1CSc1nnc(C)c(=O)[nH]1,7.14
23,CCOc1ccc(N(CC)S(=O)(=O)c2ccc3c(c2)oc(=O)n3C)cc1,-5.43

row,Compound,"hERG current change (%, negative = inhibition) at 10uM [%]"
1,Cl.OCCN1CCN(CC(O)COc2ccc(-c3ccccc3)cc2)CC1 (centres unmarked),-45.9
2,OCCNc1nc(Cl)nc(NCc2ccco2)n1,8.89
3,COc1cc(CNCCN(C)C)ccc1OCc1c(F)cccc1Cl.Cl,-19.6
4,COc1ccc2[nH]c(C(=O)N3CCC(n4nccc4NC(=O)C4CC4)CC3)c(C)c2c1,-30.4
5,CCOC(=O)N1CCN(C(=O)/C(=C/c2ccc(OC)cc2)NC(=O)c2ccccc2)CC1,-68.4
6,COc1ccc(NC(=O)CCN2CCN(C/C=C/c3ccccc3)CC2)cc1,-77.3
7,CC(Sc1ncc(C(F)(F)F)cc1Cl)C(=O)NC(N)=O (centres unmarked),0.58
8,CC(=O)Nc1ccccc1C(=O)C(=O)Nc1ccc(C)c(F)c1,24.3
9,O=C(COC(=O)c1cnccn1)c1ccc(Cl)cc1,24.4
10,O=C(CN1CCN(S(=O)(=O)c2ccccc2F)CC1)Nc1ccccc1C(=O)c1ccccc1,-22.8
11,COc1ccc(-n2c(SCc3nnc(-c4ccccc4)o3)nnc2-c2ccccc2)cc1,-29.5
12,CCN(CC)c1nc(N2CCOCC2)nc2ccccc12.Cl,-48.3
13,Cc1cc(NC(=O)COC(=O)c2n[nH]c3ccccc23)no1,8.9
14,O=C(Nc1ccc([N+](=O)[O-])cc1)Nc1ccc2c(c1)OCCO2,24.6
15,COc1ccc(CN2C(=O)c3cccnc3C2=O)cc1S(=O)(=O)NC1CCCCC1C (centres unmarked),10.8
16,CC(C#N)(NC(=O)CN1CCN(S(=O)(=O)c2ccccc2C#N)CC1)C1CC1 (centres unmarked),2.51
17,O=C(NC1CC2CCCC(C1)N2Cc1ccccc1)C1CCCCC1 (centres unmarked),-25.2
18,COc1ccc(N2CCN(C(CNS(=O)(=O)c3cccs3)c3cccnc3)CC2)cc1 (centres unmarked),-72.5
19,NC(=O)COc1ccc(C23CC4CC(CC(C4)C2)C3)cc1,7.2
20,C=CCn1c(SCc2ccc(C#N)cc2)nnc1-c1ccc(C)cc1,-71.3
21,O=[N+]([O-])c1cc(CN2CCCC2)ccc1Sc1ccc(Cl)cc1,-93.8
22,O=C1CCCN1CC1CCCN(Cc2nc(COc3ccccc3)no2)C1 (centres unmarked),28.6
23,COc1ccc(-c2csc(NC(=O)c3ccc(OCC(=O)N4CCOCC4)c(OC)c3)n2)cc1OC,-27.6

row,Compound,"hERG current change (%, negative = inhibition) at 10uM [%]"
1,Cc1nn(Cc2ccccc2)c(C)c1C(=O)OCC(=O)c1cc(C)n(C2CC2)c1C,-10.2
2,COCCNS(=O)(=O)c1ccc(OCC(=O)N2CCc3ccccc3C2)c(Cl)c1,-43.5
3,CCOc1ccc(C(=O)OCC(=O)NCCNC(=O)COC(=O)c2ccc(OCC)cc2)cc1,13.8
4,Cc1ccccc1N1CCN(C2CCCN(C(=O)COc3ccccc3)C2)CC1 (centres unmarked),-62.7
5,CCN(CCNC(=O)CN1CCN(Cc2ccc(Cl)cc2)C1=O)c1ccccc1,-52
6,O=C1CCCC2=C1C(c1ccco1)Nc1ccc(C(=O)c3ccccc3)cc1N2 (centres unmarked),6.94
7,O=C(NCCCc1nc2ccccc2[nH]1)c1cccs1,-5.12
8,Cc1ccsc1C(=O)NCc1ccc(Cl)cc1,11.1
9,CCC(=O)c1ccc(OCC(O)CN2CCCCC2)cc1.Cl (centres unmarked),-21.8
10,Cc1nn(-c2ccccc2)c(C)c1/C=C/C(=O)OCC(=O)Nc1ccc(S(N)(=O)=O)cc1,13.1
11,COc1cccc(C(=O)NC2CCSC2=O)c1 (centres unmarked),23.8
12,COc1ccccc1OCc1cc(C(=O)N2CCN(C)C(c3ccccc3)C2)no1 (centres unmarked),-61.1
13,CCOC(=O)c1cnc2ccc(OCC)cc2c1N(C)Cc1ccccc1,-11.9
14,CCOc1cc(OCC)nc(S(C)(=O)=O)n1,-0.891
15,CN(CCNC(=O)CN1CCN(Cc2ccccc2Cl)C1=O)Cc1ccccc1,-30.4
16,Cc1ccccc1CCN1CCCC(CN(C)CC(C)(C)C)C1 (centres unmarked),8.88
17,CCOC(=O)C1(CCOc2ccccc2)CCN(Cc2cccn2-c2cccnc2)CC1,-51.8
18,Cc1cccc(NC(=O)C(=O)NCc2ccc3c(c2)OCO3)c1C,-16.5
19,COC(=O)[C@@H]1[C@H]2C[C@H]3c4[nH]c5ccccc5c4CCN3C[C@@H]2CC[C@@H]1O.Cl,-22
20,O=C(CCN1C(=O)/C(=C/c2ccccc2F)SC1=S)NCCc1ccc(O)cc1,14.1
